Inconclusive results are not listed. Unmarked numbers belong to inactive results. Activity calls are given as the source filed them. Calls come from the whole dose curve; as a rule, active = well fitted inhibition curve with a large enough effect; inconclusive = small, poorly fitted or top-dose-only effect; inactive = flat fitted curve, though single readings scatter.
target: Luciferin 4-monooxygenase (Photinus pyralis) (UniProt P08659); test: Counterscreen Assay for Enhancers of SMN2 Splice Variant Expression: Interaction with Luciferase Reporter; conditions: purified firefly luciferase, luminescence, 5 min; series mostly up to 40.3 µM
Sequence (P08659 whole entry, looked up, canonical isoform): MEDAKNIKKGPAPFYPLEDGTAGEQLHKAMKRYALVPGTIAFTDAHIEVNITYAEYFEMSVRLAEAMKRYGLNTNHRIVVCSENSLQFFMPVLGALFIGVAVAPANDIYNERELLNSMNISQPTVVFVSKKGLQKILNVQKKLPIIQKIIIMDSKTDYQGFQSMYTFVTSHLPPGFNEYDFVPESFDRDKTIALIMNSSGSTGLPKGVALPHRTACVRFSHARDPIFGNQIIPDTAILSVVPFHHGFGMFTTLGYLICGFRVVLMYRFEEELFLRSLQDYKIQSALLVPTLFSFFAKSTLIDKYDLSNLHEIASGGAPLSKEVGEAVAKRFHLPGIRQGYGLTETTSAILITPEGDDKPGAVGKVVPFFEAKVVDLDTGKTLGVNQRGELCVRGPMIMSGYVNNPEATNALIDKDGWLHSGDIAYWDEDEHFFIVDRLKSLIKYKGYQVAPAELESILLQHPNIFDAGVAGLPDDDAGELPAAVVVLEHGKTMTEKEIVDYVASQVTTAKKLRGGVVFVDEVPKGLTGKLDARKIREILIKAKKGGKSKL
Excerpt: NIH Chemical Genomics Center [NCGC] NIH Molecular Libraries Probe Production centers Network [MLPCN] MLPCN Grant: R03 MH084179-01 Assay Submitter (PI): Elliot Androphy NCGC Assay Overview: Spinal muscular atrophy (SMA) is caused by insufficient levels of the survival motor neuron protein SMN. The SMN locus on chromosome 5q13 contains two inverted copies of SMN called SMN1 and SMN2 which are 99% identical at the amino acid level. SMN1 is a fully functional protein and SMN2 skips exon 7 90% of the time. Skipping of exon 7 produces non-functional protein product. 10% of the SMN2 protein includes exon 7 and is fully functional. In the SMA disease state, mutations in the SMN1 locus are the cause of the disease state. Because only 10% of SMN2 is of the fully functional form, it is not sufficient to overcome the deficiency produced by the loss of the SMN1 product. A therapy that either increases the amount of SMN2 product made increases the inclusion of exon 7 has been proposed for the treatment of SMA. We have designed an assay to identify small molecules that can increase the amount of functional SMN2 product by appending a luciferase reporter gene after the native SMN2 gene, such that inclusion of exon 7 in the expressed product places the luciferase sequence in frame, thus generating functional luciferase enzyme. One potential source of false positives in the primary screening assay is stabilization of the reporter luciferase via direct binding. This assay attempts to identify such compounds by screening directly for luciferase activity in the absence of the cellular system.
NCGC Assay Protocol Summary: The primary screen utilizes a luciferase reporter gene assay, combining the promoter and splicing based cassettes in tandem with the major portion of the native SMN1 cDNA, and then transfected into HEK293 cells. Compounds that modulate luciferase signal presumably modulate expression of […]. In this assay, we utilize purified firefly luciferase in lieu of a cellular reporter to identify compounds interacting directly with luciferase in the primary screen. Sequence, Parameter, Value, Description (1) Reagent, 2.5 uL, Enzyme in buffer (note A) (2) Compound, 23 nL, From stock solutions (3) Time, 5 minutes, Room temp (4) Reagent#2.5 ul, Luciferase detection reagent (note B) (5) Detector, 1 sec integrate, Luminescent read on Viewlux (note C) Sigma enzyme (1 mg) considered to be MW 61,000 diluted in 357 ul assay buffer to 50 uM stock. A - Enzyme and buffer consists of 50 mM Tris-acetate pH 7.6, 10 mM Mg acetate 0.05% BSA, 0.01% Tween and 5 nM firefly luciferase B - Detection reagent = britelite plus diluted 1:10 in PBS C - Viewlux settings were 1 second integration medium sensitivity Keywords: Spinal muscular atrophy, SMA, SMN2, high throughput screening, MLSMR, MLPCN, NIH Roadmap, qHTS and NCGC

Structure (SMILES) | Potency | activity change, negative = inhibition
Cc1ccc(-c2nnc(-c3ccccc3)c(-c3ccccc3)n2)cc1 | inactive | 
O=[N+]([O-])c1ccc(-c2nnc(-c3ccccc3)c(NCCCO)n2)cc1 | 11.2 µM (active) | 
FC(F)C(F)(F)C1=CC(c2cccs2)=NCCN1 |  | -4.71% [at 48.7 pM]
CCCSc1nnc2c(n1)OC(c1sccc1C)Nc1ccccc1-2 (centres undefined) | 14.1 µM (active) | 
CCOc1c(Cl)cc(C(=O)Nc2ccccc2C(=O)O)cc1Cl | 3.98 µM (active) | 
COCCCN1C(=O)C(=O)/C(=C(/O)c2ccc3c(c2)CC(C)O3)C1c1cccnc1 (centres undefined) |  | 4.07% [at 48.7 pM]
CCOC(=O)c1c(-c2cccc(C)c2)csc1NC(=O)c1c(-c2ccccc2)noc1C |  | -9.91% [at 48.7 pM]
O=C(Cc1c(F)cccc1Cl)N1CCN(C(=O)c2ccco2)CC1 |  | -0.165% [at 48.7 pM]
Clc1ccc(-c2nnc(-c3ccccc3)nc2N2CCSCC2)cc1 | 11.2 µM (active) | 
O=c1[nH]c(=O)n(C2CCCO2)cc1Br (centres undefined) | inactive | 
COC(=O)C1=C(CN2CCc3ccccc32)NC(=O)NC1c1cc(C)ccc1C (centres undefined) |  | 18.7% [at 48.7 pM]
CC(C)Nc1nc(-c2ccccc2)nnc1-c1ccccc1 | inactive | 
COC(=O)C1=C(C)NC(=O)/C1=C\c1cc(C)n(-c2ccccc2F)c1C |  | 8.15% [at 48.7 pM]
CCC(=O)n1nc(NCc2ccccc2OC)nc1NCc1ccccc1OC |  | -6.75% [at 48.7 pM]
O=C1CCC(C(=O)Nc2cccc3ccccc23)N1 (centres undefined) |  | 7.8% [at 48.7 pM]
Nn1c(SCC(=O)NCCC2=CCCCC2)nnc1C1CCCCC1 |  | 2.17% [at 48.7 pM]
c1ccc(-c2nnc(-c3ccccc3)c(-c3c[nH]c4ccccc34)n2)cc1 | inactive | 
Cc1nnc(-c2ccccc2)[nH]c1=O | inactive | 
COc1ccc(OC)c(-c2csc(N3CCC(c4ccccc4)CC3)n2)c1 | inactive | 
O=C(NCc1cccs1)C(=O)NCC1OCCCN1S(=O)(=O)c1ccccc1 (centres undefined) |  | 14.3% [at 48.7 pM]
Cc1ccc(-c2nnc(-c3ccccc3)c(N3CCOCC3)n2)cc1 | inactive | 
CCC1=Nc2ccccc2-c2nnc(SC)nc2O1 | inactive | 
O=C(O)c1cccc(COc2ccc(CO)cc2Cl)c1 | 7.08 µM (active) | 
COc1ccc(-c2csc(N3CCC(c4ccccc4)CC3)n2)cc1 | inactive | 

Reference: PubChem BioAssay AID1733 (National Center for Advancing Translational Sciences (NCATS), 2009)
